Drawing on the supplement of paper PMC10723795, this text covers nucleolar normality score for one compound.

± gives the standard deviation of the averaged measurements.

This assay concerns BJ5TA. Kind of assay: nucleolar normality score relative to DMSO (fraction of DMSO control); RPE1 is a non-cancer human cell line; higher = more normal nucleoli (less nucleolar stress). As for the experimental part:
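Selected screen hits were validated in hTERT lines (BJ5TA, CHON-002, RPE1) and cancer lines (DLD1, HCT116). Cells were immunostained for nucleolin and UBF and the nucleolar normality score was measured per field of view, with 4 fields per drug. Scores are normalized to each cell line's own DMSO control. Dose and time are not stated for this panel.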
As for `CC[C@@]1(O)C(=O)OCc2c1cc1n(c2=O)Cc2cc3ccccc3nc2-1` [Camptothecin], the nucleolar normality score was 0.473 ± 0.03.
